A selection: hits, their analogues and other compounds. The true share with any hit is near 15%.
HCV inh – qHTS Assay for Inhibitors of Hepatitis C Virus (HCV) | Potency, µM (series often up to 41.8 µM), usual class: inhibitors | 3.4% of 340,000 active | Huh7.5.1 HCVcc-Cre infection, luciferase reporter, 44 h | AID 651820, 2012
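Whole-lifecycle infectious HCVcc-Cre system; cells 1,000/well, compound then virus (~0.5 moi) added 4 h after plating, 44 h culture. Luciferase read 15 sec following 15 min substrate incubation, room temp.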
Pf growth 96h – Primary qHTS for delayed death inhibitors of the malarial parasite plastid, 96 hour incubation; P. falciparum luciferase reporter growth, 96 h; Potency, µM (titrated, usually from 28.7 µM), hits mostly inhibitors; 6.9% of 320,000 active
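Luminescence readout: decreased luciferase signal marks inhibited growth of reporter-expressing P. falciparum in infected red cells (2% hematocrit, 0.05% parasitemia final), exposed to compound two generations (96 h, 37 C, 5% CO2).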
SARS PLpro yeast – qHTS of Yeast-based Assay for SARS-CoV PLP; S. cerevisiae expressing SARS-CoV PLpro, growth rescue; Potency, µM (doses to about 32.9 µM), usual class: activators; 0.19% of 330,000 active; calls by dose curve; note: nearly all actives have a fitted effect of over 55% in size
Pf growth 48h – Primary qHTS for delayed death inhibitors of the malarial parasite plastid, 48 hour incubation. Potency, µM (series often up to 28.7 µM), usual class: inhibitors. P. falciparum luciferase growth in erythrocytes, 48 h. AID 504832, 2011. 5.9% of 310,000 active
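Luciferase-expressing P. falciparum in infected erythrocytes (2% hematocrit, 0.1% parasitemia final) in RPMI 1640/0.5% Albumax were exposed to compound for 48 hours at 37 C, 5% CO2; growth read as luminescence.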
HCMV antiviral – qHTS Assay for inhibitors of the human cytomegalovirus (HCMV); HFF cells, HCMV-luciferase reporter, 72 h; stronger effect = lower value; activity change, negative = inhibition, % at 57.5 µM; 4.5% of 410,000 active; in the data active = activity change below about -60%; inconclusive = no clear call, values can overlap the other calls; inactive = above about -39%
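Screen run at 2 compound doses on HFFs infected with reporter HCMV, MOI 1 PFU/cell. Luciferase activity from cell lysates at 72 h post infection gave inhibition relative to buffer-only and Salinomycin wells.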
Sm TGR inh – qHTS Assay for the Inhibitors of Schistosoma Mansoni Peroxiredoxins. purified TGR, DTNB reduction, TNB absorbance 405 nm. Potency, µM (doses to about 114 µM), usual class: inhibitors. 3% of 360,000 active. Schistosoma mansoni thioredoxin glutathione reductase (TGR), Q962Y6; note: nearly all actives have a fitted effect of over 60% in size
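TGR 20 nM + NADPH 100 uM (dispensed conc.), cpd preinc 15 min RT; start with NADPH (500 uM addition) then DTNB (15 mM addition). Kinetic TNB absorbance, 405 nm filter. Four-parameter Hill fit across titration.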
Numbers stand for hits; . = inactive; ? = inconclusive; / = no result shown; [ ] = another dose, or the depositor's remark. Unless noted, calls come from the whole dose curve; as a rule, active = well fitted curve in the direction sought with a large enough effect; inconclusive = small, poorly fitted or top-dose-only effect, or another doubt; inactive = no such curve, though single readings can be large; an effect the other way counts as inactive or inconclusive.

SMILES	HCV inh	Pf growth 96h	SARS PLpro yeast	Pf growth 48h	HCMV antiviral	Sm TGR inh
CCOc1ccc(/C=C/C(=O)c2ccccc2)cc1OC	.	.	.	.	.	.
Cc1ccc(NC(=O)Cn2nc3c(cc2=O)CCCC3)cc1Cl	/	/	/	/	.	.
COCCNC(=O)c1ccc(-c2nc(CN3CCc4ccccc43)c(C)o2)cc1	/	/	/	/	.	.
O=C(CCC(=O)N(CC(=O)NC1CCCCC1)c1ccc2c(c1)OCCO2)Nc1ccccn1	/	.	.	.	/	.
O=C(CSC1=NNC(c2ccccn2)S1)Nc1ccccc1 (centres undefined)	14.1µM	?	?	?	-97.5	?
CC(C)c1ccc(OCc2ccc(C(=O)O)o2)cc1	.	.	.	1µM	.	.
COc1ccc(NC(=O)c2c(NCc3ccc(OC)c(OC)c3OC)sc3c2CCC3)c(OC)c1	/	/	/	/	.	40µM
COc1ccc(CN(C)S(=O)(=O)c2nnc(NC(=O)c3cccc(F)c3)s2)cc1	.	.	.	.	.	.
CCOC(=O)c1cc2c(=O)n3ccccc3nc2n(CCOC)c1=NC(=O)C(C)(C)C	?	.	.	.	.	.
Cc1onc(-c2c(F)cccc2Cl)c1-c1nnc(-c2ccc(C(F)(F)F)cc2)o1	.	8.28µM	.	8.28µM	?	.
O=C(NCc1ccccc1Cl)C1CCN(S(=O)(=O)Cc2ccccc2)CC1	/	/	/	/	.	.
Clc1ccc(-n2c(SC/C=C/c3ccccc3)nnc2-c2cccnc2)cc1	?	/	.	11.7µM	.	.
Cc1ccc(S(=O)(=O)/N=C/c2c(O)ccc3ccccc23)cc1	.	.	.	.	.	.
Cc1cccc(N2CCN(C(=O)CN3CCSc4ccccc43)CC2C)c1 (centres undefined)	/	/	/	/	.	.
COc1ccc(NC(=O)CSCC(=O)N(C)Cc2ccc3c(c2)OCCO3)cc1	?	?	.	?	.	.
CC(C)(C)c1ccc(SCCc2ccccn2)cc1	.	.	.	.	.	.
CCC(C)N(C(=O)Cn1nnc2ccccc21)C(C(=O)NCc1ccco1)c1cccc(OC)c1 (centres undefined)	.	10.4µM	.	.	.	.
O=C(Cn1ncc2c([nH]c3ccccc32)c1=O)NCC1CCN(Cc2ccccc2F)CC1	.	9.3µM	?	.	.	.
Cc1ccc(S(=O)(=O)N2CCN(C(C)C(=O)Nc3ccccc3-c3ccccc3)CC2)cc1 (centres undefined)	?	7.38µM	.	9.28µM	?	.
Cc1cc(Cl)ccc1NC(=O)CSc1n[nH]c(N)n1	.	.	.	.	.	.
CC(C)CCC(C)N=Cc1c(O)n(Cc2ccccc2)c(=O)c2ccccc12 (centres undefined)	.	/	.	?	.	.
Cn1c(-c2ccccc2)cc2ccccc21	.	.	.	.	.	.
O=C(N/N=C/c1c(-c2ccccc2)[nH]c2ccccc12)c1cccnc1	10µM	?	.	?	.	.
COc1ccc([C@@]2(C(C)C)ON(c3ccccc3C(F)(F)F)C2=O)cc1	?	0.29µM	.	0.33µM	?	.
NC1(C(=O)O)CSSC1	?	/	/	/	-80	/
SMILES	HCV inh	Pf growth 96h	SARS PLpro yeast	Pf growth 48h	HCMV antiviral	Sm TGR inh
CCOc1ccccc1CN1CCc2nc(N3CCN(C)CC3)ncc2C1	/	/	/	/	.	.
O=C(c1cn(-c2ccccc2)nc1-c1cccs1)N1CCN(c2ccccc2)CC1	7.1µM	.[5.75 µM]	.	.	/	.
Nc1ccccc1N=Cc1ccc(-c2cccc(Cl)c2)o1	10µM	?	.	10.4µM	.	?
CCOC(=O)c1c(C)oc2c1c(C(c1cccnc1)N1CCOCC1)c(O)c1ccccc12 (centres undefined)	?	.	.	.	.	1.3µM
NC(=O)C1CCN(c2nc(-c3ccccc3Cl)cs2)CC1	/	.	/	?	/	/
Cc1nnc(Sc2cc(C(=O)NCCCN(C)Cc3ccccc3)c3ccccc3n2)s1	.	2.08µM	.	?	.	.
O=C1COc2ccc(-c3csc(=Nc4ccc(OC(F)F)cc4)n3CC3CCCO3)cc2N1 (centres undefined)	?	?	.	?	-93.6	.
COc1ccc(NC(=O)C2CCCN2c2ccc(OC)c(OC)c2)cc1OC (centres undefined)	.	.	.	10.4µM	.	.
